From PubChem BioAssay
Rows were chosen to be rich in hits. Some 2.8% of all compounds tested hit in one or more screens of this group.
Pol eta inh-1 – qHTS for Inhibitors of Polymerase Eta; DNA polymerase eta (Homo sapiens), Q9Y253; recombinant Pol eta, fluorescent DNA replication assay; Potency, µM (top dose mostly 114 µM), for inactives: at the highest dose activity change, negative = inhibition, usual class: inhibitors; 390,000 compounds, 1.2% hits; also: potency is read from the fitted curve at half-maximal effect; % is scaled to controls: 0 for no effect and ±100 for the full control effect
Target sequence (Q9Y253 whole entry, looked up): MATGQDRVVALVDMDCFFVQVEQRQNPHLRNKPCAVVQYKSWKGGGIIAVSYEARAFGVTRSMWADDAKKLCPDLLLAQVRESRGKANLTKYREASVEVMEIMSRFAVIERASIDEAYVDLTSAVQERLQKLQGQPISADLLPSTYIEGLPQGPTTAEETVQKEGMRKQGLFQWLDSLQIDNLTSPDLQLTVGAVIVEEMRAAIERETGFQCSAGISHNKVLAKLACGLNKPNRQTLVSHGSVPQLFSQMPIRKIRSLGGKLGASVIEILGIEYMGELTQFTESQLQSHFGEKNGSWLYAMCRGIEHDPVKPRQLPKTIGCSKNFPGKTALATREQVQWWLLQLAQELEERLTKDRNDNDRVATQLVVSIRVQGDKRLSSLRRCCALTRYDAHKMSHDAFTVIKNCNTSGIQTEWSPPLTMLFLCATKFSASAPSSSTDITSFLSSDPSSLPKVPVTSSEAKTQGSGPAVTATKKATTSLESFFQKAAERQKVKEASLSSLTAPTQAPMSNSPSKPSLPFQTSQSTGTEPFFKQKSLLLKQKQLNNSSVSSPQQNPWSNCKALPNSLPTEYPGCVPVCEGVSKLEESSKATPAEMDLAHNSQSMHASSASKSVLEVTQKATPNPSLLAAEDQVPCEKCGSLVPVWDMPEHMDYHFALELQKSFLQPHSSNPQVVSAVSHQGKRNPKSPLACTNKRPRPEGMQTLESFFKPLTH
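Fluorescent replication assay: 50 nM final substrate added after a 15 min room-temperature compound preincubation with 10 nM enzyme. Signal taken at 0 min and again at 10 min.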
POLB inh – qHTS Assay for Inhibitors of DNA Polymerase Beta | Pol beta primer extension/strand displacement, fluorescence kinetic | Potency, µM (doses to about 114 µM), without a hit: top-dose activity change, negative = inhibition, usual class: inhibitors | 340,000 compounds, 1.3% hits; also: potency is read from the fitted curve at half-maximal effect; % is scaled to controls: 0 for no effect and ±100 for the full control effect
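Values derive from four-parameter Hill fits of normalized kinetic data: reads at 0 and 10 min following addition of 50 nM substrate to 10 nM Pol beta preincubated 15 min with compound.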
Pol kappa inh-1 – qHTS for Inhibitors of Polymerase Kappa; 400,000 compounds, 0.53% hits; Potency, µM (titrated, usually from 107 µM), for inactives: at the top dose activity, negative = inhibition, hits mostly inhibitors; purified Pol kappa, fluorescent DNA synthesis assay, 10 min; AID 588579, 2011; DNA polymerase kappa (Homo sapiens), Q9UBT6; also: potency is read from the fitted curve at half-maximal effect; % is scaled to controls: 0 for no effect and ±100 for the full control effect
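10 nM Pol kappa preincubated 15 min at room temperature with compounds, then reaction started with substrate at 50 nM final. Fluorescence read kinetically at 0 and 10 min; buffer-only wells served as negative control.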
POLI inh – qHTS for Inhibitors of Polymerase Iota; AID 588590, 2011; DNA polymerase iota (Homo sapiens), Q9UNA4; Pol iota fluorescent replication assay, 10 min; 390,000 compounds, 1% hits; Potency, µM (titrated, usually from 115 µM), for inactives: at the top dose activity, negative = inhibition, hits mostly inhibitors; also: potency is read from the fitted curve at half-maximal effect
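Fluorescent replication assay read twice, at 0 min and 10 min after adding 50 nM (final) substrate. Enzyme (10 nM) and compounds were first incubated 15 min at room temperature; enzyme-free buffer wells were negative controls.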
PI5P4Ka inh – qHTS for Inhibitors of phosphatidylinositol 5-phosphate 4-kinase (PI5P4K) | PI5P4Kalpha enzyme, ADP-Glo luminescence, 60 min; active compounds read low | max response, % | 330,000 compounds, 1.2% hits; active = max response of -50% or lower; inconclusive = between -30% and -50%; inactive = -30% or higher; also: value at the top dose of about 77 µM; % is scaled to controls: 0 for no effect and ±100 for the full control effect
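PI5P4Kalpha ADP-Glo assay; 5 microM ATP final; 60 min RT reaction; HEPES pH 7.4/EGTA/CHAPS, 5% DMSO; controls lacking substrate or enzyme; luminescent end-point.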
WRN inhibitor – qHTS for Inhibitors of WRN Helicase; WRN helicase unwinding, fluorescent forked duplex, kinetic; 360,000 compounds, 0.46% hits; Potency, µM (top dose mostly 114 µM), inactives show at the top dose activity change, negative = inhibition, hits mostly inhibitors; Bifunctional 3'-5' exonuclease/ATP-dependent helicase WRN (Homo sapiens), Q14191; AID 651768, 2012; also: potency is read from the fitted curve at half-maximal effect; % is scaled to controls: 0 for no effect and ±100 for the full control effect; nearly all actives have a fitted effect of over 55% in size
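Kinetic fluorescence helicase assay: unwinding of a quenched forked DNA duplex (100 nM final) with 2 mM ATP final raises red fluorescence (525/598 nm). Compounds sat 15 min at room temperature with 20 nM WRN beforehand.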
GALK inh confirm – Confirmation Assay for Inhibitors of Human Galactokinase (GALK). purified GALK, Kinase-Glo ATP depletion luminescence. shares compounds with Pol eta inh-1. 150 compounds, 70% hits. Potency, µM (highest dose often 115 µM), for inactives: top-dose activity, negative = inhibition, most hits filed as inhibitors. AID 2015, 2009
Redox cycling – Confirmatory Assay for Inhibitors of Human Galactokinase (GALK): Phenol-HRP redox assay counterscreen; shares compounds with Pol eta inh-1; Phenol red-HRP H2O2 redox cycling, absorbance 600 nm; Potency, µM (highest dose often 115 µM), for the others: top-dose activity change, negative = H2O2 signal, hits mostly inhibitors; 150 compounds, 40% hits; AID 2035, 2009
HEK293 tox – Secondary Assay for Inhibitors of Human Galactokinase (GALK): HEK-293 Cell Viability Assay; AID 2547, 2010; 170 compounds, 10% hits; shares compounds with Pol eta inh-1; HEK-293 viability, ATP luminescence (CellTiter-Glo), 24/48 h; Potency, µM (series often up to 46.1 µM), for the others: top-dose activity change, negative = cytotoxicity, actives largely listed as inhibitors; also: potency is read from the fitted curve at half-maximal effect; % is scaled to controls: 0 for no effect and ±100 for the full control effect
Pol kappa inh-2 – qHTS for Inhibitors of Polymerase Kappa: Confirmatory Assay for Cherry-picked Compounds. AID 720501, 2013. shares compounds with Pol eta inh-1. 920 compounds, 76% hits. Potency, µM, usual class: inhibitors. purified Pol-kappa, fluorescent strand-displacement substrate; also: potency is read from the fitted curve at half-maximal effect
Pol eta inh-2 – qHTS for Inhibitors of Polymerase Eta: Confirmatory Assay for Cherry-picked Compounds; Pol eta primer extension, TAMRA/BHQ fluorescence, 10 min; AID 720502, 2013; shares compounds with Pol eta inh-1; Potency, µM, usual class: inhibitors; 2,600 compounds, 64% hits; also: potency is read from the fitted curve at half-maximal effect
* hit, by the source's call; ? = inconclusive; / = no result shown; ! = a repeat was not active; [ ] = another dose, or the depositor's remark. Unless noted, calls follow the shape of the dose curve; as a rule, active = well fitted curve in the direction sought with a large enough effect; inconclusive = small, poorly fitted or top-dose-only effect, or another doubt; inactive = no such curve, though single readings can be large; an effect the other way counts as inactive or inconclusive.

SMILES | Pol eta inh-1 | POLB inh | Pol kappa inh-1 | POLI inh | PI5P4Ka inh | WRN inhibitor | Pol eta inh-2 | others
CCOC(=O)c1ccc(CNC(=O)c2cc(COc3ccccc3SC)on2)o1 | 0.4% | 0.6% | -4.7% | 14.8% | 0.6 | -11.1% | /
O=C(N/N=C/c1cc(Cl)cc([N+](=O)[O-])c1O)c1ccccc1NS(=O)(=O)c1cccs1 | ? | -4.5% | -9.1% | ? | -22.3 | -18.2%[11.6 µM] | ?
COc1cc2c(NC3CCN(C)CC3)nc(N3CCCN(C)CC3)nc2cc1OCCOCCN(C)C | / | / | -15.5% | ? | / | / | /
COc1cc(/C=C2/C(=O)NN(c3ccc(Cl)c(Cl)c3)C2=O)cc([N+](=O)[O-])c1O | 20µM* | 20µM* | -85.8% | 17.8µM* | -88.3* | 50.1µM* | 30.1* | GALK inh confirm=33.5µM*;Redox cycling=-2.8%;HEK293 tox=13.1%
CCOCCCNc1nc2c(C)cccn2c(=O)c1/C=C1\SC(=S)N(C(C)CC)C1=O (stereo unspecified) | 79.4µM* | 17.2% | -8.6% | 16.2% | 7.7 | ? | / | Pol kappa inh-2=26.7*
Cc1cc(C)n2nc(C(=O)N/N=C/c3ccccc3Cl)nc2n1 | -0.1% | 22.2% | -1.7% | 43.0% | -6.6 | 3.4% | /
O=C(c1ccccc1)n1nc(-c2ccco2)nc1NCc1ccccc1Cl | -4.2% | -0.4% | -19.9% | -6.5% | / | / | /
CCOc1ccc(OCc2ccc(C(=O)O)o2)cc1 | 12.6µM* | 14.1µM* | -5.3% | -15.1% | 1.3 | -14.7%[11.6 µM] | 60.1*
O=C(Nc1cccc(C(=O)O)c1)/C(=C/c1cccc([N+](=O)[O-])c1)NC(=O)c1cccc(Br)c1 | -9.1% | / | 1.3% | 43.8% | -0.8 | -9.2% | /
O=C(Cn1c(=O)oc2cc(S(=O)(=O)NCc3ccccc3)ccc21)NCc1ccc(Cl)cc1 | 5.1% | -3.2% | -13.4%[60.1 µM] | -5.5% | / | / | /
Cc1ccc(C)n1-c1cccc(-c2nn[nH]n2)c1 | / | / | / | / | / | / | ?
CCOC(=O)Cc1csc(NC(=O)NC2(C(F)(F)F)Oc3cc(Cl)c(Cl)cc3O2)n1 | -20.0% | -7.2% | 20µM* | -10.1% | -5.6 | -17.0% | / | Pol kappa inh-2=10.6*
CC(Oc1ccc(F)cc1)C(=O)Nc1nc(-c2ccc(F)cc2)ns1 (stereo unspecified) | -15.3% | -13.5% | -10.7% | -5.3% | / | / | /
CS(=O)(=O)C1=NSC2=NC(=O)/C(=C\c3ccc(OS(=O)(=O)c4ccccc4)cc3)C(=N)N21 | 50.1µM* | ? | 2.7% | -45.4% | -62.5* | -16.6%[11.6 µM] | / | GALK inh confirm=33.5µM*;Redox cycling=-19.8%;HEK293 tox=2.0%
Cc1ccc(S(=O)(=O)/N=C2/NC(=O)/C(=C/c3cc([N+](=O)[O-])ccc3O)S2)cc1 | 28.2µM* | -3.9% | ? | 28.2µM* | 267.9 | ? | / | Pol kappa inh-2=?
COc1ccc(Cl)cc1-c1cc(C(=O)NCc2ccc(C(F)(F)F)cc2)[nH]n1 | / | / | / | / | -0.2 | -1.5% | /
Cc1cc(=O)n2c(C(=O)Nc3ccc(C)c(Cl)c3)c(C(=O)Nc3ccccc3)sc2n1 | -9.9% | 3.5% | 2.8% | 0.6% | / | / | /
Cc1ccccc1C(=O)Nc1ccccc1C(=O)OCc1cc(=O)n2ccsc2n1 | -12.3% | 6.9% | -0.2%[60.1 µM] | 2.7% | / | / | /
Cc1nnc(SCC2=C(C(=O)O)N3C(=O)C(NC(=O)COc4ccccc4)C3SC2)s1 (stereo unspecified) | 10µM* | / | 79.4µM* | ? | -10.7 | ? | 37.9* | Pol kappa inh-2=?
Cc1ccc(S(=O)c2ccc([N+](=O)[O-])c3nonc23)cc1 (stereo unspecified) | 14.1µM* | / | / | / | -99.9* | 79.4µM* | 33.8* | Pol kappa inh-2=?
CC(C)C(=O)Nc1ccc2c(c1)nc(CCN1CCN(c3ccccn3)CC1)n2C | -10.5% | 13.2% | -15.3% | 30.0% | -1.6 | 5.5% | /
Cc1cc(/C=C(/C#N)c2nc3ccccc3[nH]2)c(C)n1-c1ccccc1C(=O)O | 17.8µM* | 20µM* | ? | 11.2µM* | -22.8 | ? | 37.9* | Pol kappa inh-2=16.8*
O=C1C(Cl)=C(N2CCC(C(=O)O)CC2)C(=O)c2ccccc21 | 10µM* | ? | -6.7% | ? | ? | -20.0% | / | GALK inh confirm=29.8µM*;Redox cycling=37.5µM*;HEK293 tox=-6.5%
O=C(O)/C=C/c1cn(-c2ccccc2)nc1-c1ccc(-c2ccc([N+](=O)[O-])cc2)o1 | 31.6µM* | 28.2µM* | -24.2% | ? | -60.5* | 50.1µM* | 84.9*
NC(=O)C1CCN(C2=C(NS(=O)(=O)c3ccccc3)C(=O)c3ccccc3C2=O)CC1 | 2.2% | 9.5% | -9.0% | 29.0% | 0.3 | 3.9% | /
SMILES | Pol eta inh-1 | POLB inh | Pol kappa inh-1 | POLI inh | PI5P4Ka inh | WRN inhibitor | Pol eta inh-2 | others
CC(=O)Nc1ccc(Nc2nc3ccccc3nc2NS(=O)(=O)c2ccc(Cl)c([N+](=O)[O-])c2)cc1 | 22.4µM* | / | ? | ? | -25.2 | ? | ?
CN(C(=O)/C=C/c1ccco1)c1ccccc1C(=O)O | 44.7µM* | 17.8µM* | ? | ? | 2.0 | -9.2% | ?
O=C(O)c1ccc(-n2c(-c3cc(-c4ccco4)[nH]n3)n[nH]c2=S)cc1 | 10µM* | ? | ? | ? | ? | ? | 30.1*
COc1ccc(SCC(Cc2ccccc2)N2CCN(CC(C)C)CCC2=O)cc1 (stereo unspecified) | / | / | -4.1% | ? | / | / | /
CCN(c1ccccc1)S(=O)(=O)c1cc(C(=O)NCC(c2ccco2)N2CCCCC2)ccc1C (stereo unspecified) | ? | / | -15.5% | ? | -9.7 | ? | /
CN1C/C(=C\c2ccc(N3CCOCC3)cc2)C(=O)/C(=C/c2ccc(N3CCOCC3)cc2)C1 | -12.7% | -12.3% | -6.7% | 24.2% | -6.1 | -12.2% | /
